Measurements from PubChem BioAssay (Tox21).
Inconclusive results are not listed. Calls of active or inactive are those of the source. Unless noted, the call rests on the fitted dose curve.

Assays:
[1] = Nuclear factor erythroid 2-related factor 2/antioxidant responsive element (Nrf2/ARE) small molecule agonists: qHTS cell viability counter screen in human keratinocytes (AID 1919968; active means well fitted curve in the direction sought with a large enough effect in the repeat runs; an effect the other way counts as inactive or inconclusive; further: nearly all actives have a fitted effect of over 55% in size; further: potency means the concentration at half of the fitted maximal effect)
Summary of the method: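 KeratinoSens cells (HaCaT keratinocytes stably carrying an ARE-luciferase reporter) were seeded at 1,500 cells/well and rested 5 h at 37 C/5% CO2. They were then exposed to compounds in DMSO for 23 h. Viability was read by CellTiter-Fluor fluorescence after 1 h.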

[2] = biological target: Gonadotropin-releasing hormone receptor (Homo sapiens) (UniProt P30968); assay: Human gonadotropin-releasing hormone receptor (GnRHR) small molecule agonists, calcium flux assay in GnRHR-HEK293 cells (AID 1920063); further: nearly all actives have a fitted effect of over 35% in size
Sequence of Gonadotropin-releasing hormone receptor (Homo sapiens) (P30968 whole entry, looked up): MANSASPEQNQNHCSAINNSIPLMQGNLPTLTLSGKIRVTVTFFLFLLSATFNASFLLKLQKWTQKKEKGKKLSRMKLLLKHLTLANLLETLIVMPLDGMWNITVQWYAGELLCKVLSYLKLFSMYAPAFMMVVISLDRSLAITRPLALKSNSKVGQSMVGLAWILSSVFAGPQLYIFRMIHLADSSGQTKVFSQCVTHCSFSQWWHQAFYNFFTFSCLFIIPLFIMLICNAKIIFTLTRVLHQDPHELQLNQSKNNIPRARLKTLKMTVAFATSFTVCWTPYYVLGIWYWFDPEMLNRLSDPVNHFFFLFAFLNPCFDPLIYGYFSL
Summary of the method: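 HEK293 cells stably expressing human GnRHR were plated 18 h at 37 °C, loaded with calcium dye 1 h at 37 °C, then given compound in agonist mode; fluorescence (Ex/Em 480/540) read kinetically for 3 min at 1 s intervals.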

[3] = biological target: KiSS-1 receptor (Homo sapiens) (UniProt Q969F8); assay: Human kisspeptin (KISS1R) small molecule agonists, calcium flux assay in KISS1R-HEK293 cells (AID 1920064; active means well fitted curve in the direction sought with a large enough effect in the repeat runs; an effect the other way counts as inactive or inconclusive)
Sequence of KiSS-1 receptor (Homo sapiens) (Q969F8 whole entry, looked up): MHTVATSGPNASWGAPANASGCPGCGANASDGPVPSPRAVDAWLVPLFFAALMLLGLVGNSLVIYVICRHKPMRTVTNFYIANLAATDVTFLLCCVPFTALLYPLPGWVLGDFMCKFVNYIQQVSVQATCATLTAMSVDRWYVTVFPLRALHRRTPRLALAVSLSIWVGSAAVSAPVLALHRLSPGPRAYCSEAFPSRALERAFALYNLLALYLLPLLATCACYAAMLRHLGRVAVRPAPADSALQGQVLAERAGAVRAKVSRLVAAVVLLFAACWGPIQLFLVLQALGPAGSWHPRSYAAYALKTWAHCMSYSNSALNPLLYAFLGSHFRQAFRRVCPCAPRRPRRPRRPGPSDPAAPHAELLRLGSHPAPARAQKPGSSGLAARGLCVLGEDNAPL
Summary of the method: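 HEK293 cells stably expressing human KISS1R were plated 18 h at 37 °C, loaded with calcium dye for 1 h at 37 °C, then given compound by pin tool. Fluorescence (Ex/Em 480/540) was read kinetically for 3 min.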

[4] = G protein-coupled receptor (GPCR) small molecule agonists, calcium flux assay: HEK293 wild type cell line counter screen (AID 1920065)
Summary of the method: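 Cells were plated and cultured 18 h at 37 C/5% CO2, then loaded with calcium dye for 1 h at 37 C. Compounds in DMSO were pin-transferred in agonist mode, and fluorescence (Ex/Em 480/540) was read kinetically for 3 min at 1 s intervals.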

[5] = p53 small molecule agonists, cell-based qHTS assay with human liver microsomes (AID 1963577);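 further: p53 response element beta-lactamase reporter cells with liver microsomes plus NADPH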
Summary of the method: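 In this qHTS, p53 response-element beta-lactamase cells receive test compound together with a microsome/NADPH activating system (0.5 mg/mL final each) and are incubated 16 h at 37 C before LiveBLAzer fluorescence detection.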

[6] = p53 small molecule agonists, cell-based qHTS assay with rat liver microsomes (AID 1963578)
Summary of the method: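 Agonist mode in p53RE-bla reporter cells, with compounds co-incubated 16 h at 37 C alongside 0.5 mg/mL rat liver microsomes and 0.5 mg/mL NADPH (final), followed by a 2 h LiveBLAzer detection step.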

[7] = p53 small molecule agonists, cell-based qHTS assay with human liver microsomes: qHTS cell viability counter screen (AID 1963579); further: nearly all actives have a fitted effect of over 45% in size
Summary of the method: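 Metabolically activated exposure: compounds, human liver microsomes and NADPH (0.5 mg/mL final apiece) were added to p53RE-bla cells seeded 5 h earlier, left 16 h at 37 C, and then assessed for viability by CellTiter-Glo luminescence.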

[8] = p53 small molecule agonists, cell-based qHTS assay: qHTS cell viability counter screen (AID 1963581); further: nearly all actives have a fitted effect of over 45% in size
Summary of the method: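 p53RE-bla HCT-116 cells were exposed to compounds for 16 h at 37 C; after the beta-lactamase FRET read in the same wells, CellTiter-Glo was added and luminescence (intracellular ATP) read after 30 min at room temperature.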

[9] = p53 small molecule agonists, cell-based qHTS assay (AID 1963582; active means well fitted activation curve with a large enough effect in the signal ratio in the repeat runs, not every such curve was filed as active; the % refers to the signal ratio)
Summary of the method: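 p53RE-bla beta-lactamase reporter cells rested 5 h at 37 C/5% CO2, then received compounds in DMSO by pin transfer and were incubated 16 h at 37 C. LiveBLAzer B/G FRET substrate was loaded for 2 h at room temperature before fluorescence reading.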

[10] = biological target: 5-hydroxytryptamine receptor 2A (Homo sapiens) (UniProt P28223); assay: 5-hydroxytryptamine receptor 2A (HTR2A) small molecule antagonists, cell-based qHTS assay (AID 1963586); further: nearly all actives have a fitted effect of over 45% in size
Sequence of 5-hydroxytryptamine receptor 2A (Homo sapiens) (P28223 whole entry, looked up): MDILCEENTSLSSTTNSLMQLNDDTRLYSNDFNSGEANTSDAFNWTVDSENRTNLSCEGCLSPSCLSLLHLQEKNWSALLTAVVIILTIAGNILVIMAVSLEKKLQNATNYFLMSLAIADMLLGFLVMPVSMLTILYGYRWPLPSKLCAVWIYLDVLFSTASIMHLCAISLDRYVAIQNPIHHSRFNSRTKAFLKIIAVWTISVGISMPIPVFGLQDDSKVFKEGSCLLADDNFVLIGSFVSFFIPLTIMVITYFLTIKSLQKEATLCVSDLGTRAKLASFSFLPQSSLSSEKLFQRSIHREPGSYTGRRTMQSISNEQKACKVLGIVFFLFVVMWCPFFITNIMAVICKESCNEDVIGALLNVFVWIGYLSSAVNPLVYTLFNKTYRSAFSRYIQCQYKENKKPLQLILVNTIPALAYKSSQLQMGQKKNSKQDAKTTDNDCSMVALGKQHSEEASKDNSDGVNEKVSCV
Summary of the method: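 Antagonist-mode intracellular calcium assay: DOI (4 nM) added after 5 min compound pre-incubation at room temperature to dye-loaded HTR2A-CHO cells. Fluorescence followed for 3 min, sampled every second.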

[11] = biological target: 5-hydroxytryptamine receptor 2A (Homo sapiens) (UniProt P28223); assay: 5-hydroxytryptamine receptor 2A (HTR2A) small molecule agonists, cell-based qHTS assay (AID 1963587); further: nearly all actives have a fitted effect of over 30% in size
Summary of the method: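 HTR2A-CHO cells, plated 18 h at 37 C/5% CO2, dye-loaded 1 h at 37 C; compounds in DMSO added by pin tool (agonist mode). Intracellular calcium flux read as kinetic fluorescence on FDSS over 2 min at 1 s intervals.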

[12] = biological target: Muscarinic acetylcholine receptor M1 (Homo sapiens) (UniProt P11229); assay: Cholinergic receptor muscarinic 1 (CHRM1) small molecule antagonists, cell-based qHTS assay (AID 1963588); further: nearly all actives have a fitted effect of over 40% in size
Sequence of Muscarinic acetylcholine receptor M1 (Homo sapiens) (P11229 whole entry, looked up): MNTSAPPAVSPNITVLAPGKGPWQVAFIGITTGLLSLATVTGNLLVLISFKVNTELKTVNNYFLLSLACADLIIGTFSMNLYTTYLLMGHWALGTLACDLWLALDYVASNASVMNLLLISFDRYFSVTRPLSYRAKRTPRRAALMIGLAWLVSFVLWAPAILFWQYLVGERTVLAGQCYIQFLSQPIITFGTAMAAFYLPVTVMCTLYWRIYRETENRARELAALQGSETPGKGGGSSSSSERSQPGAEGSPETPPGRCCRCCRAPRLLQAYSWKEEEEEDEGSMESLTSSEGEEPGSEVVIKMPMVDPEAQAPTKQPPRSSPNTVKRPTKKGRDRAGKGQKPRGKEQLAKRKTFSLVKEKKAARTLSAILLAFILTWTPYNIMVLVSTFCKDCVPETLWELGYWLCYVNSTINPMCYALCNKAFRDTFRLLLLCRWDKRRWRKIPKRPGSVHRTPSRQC
Summary of the method: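 CHRM1-CHO calcium-flux assay, antagonist mode. Cells were seeded 18 h, dye-loaded 1 h at 37 C and given compound for 5 min at RT, then acetylcholine was added at 50nM. FDSS fluorescence was read 3 min; 15 concentrations, three runs.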

[13] = biological target: Muscarinic acetylcholine receptor M1 (Homo sapiens) (UniProt P11229); assay: Cholinergic receptor muscarinic 1 (CHRM1) small molecule agonists, cell-based qHTS assay (AID 1963589); further: nearly all actives have a fitted effect of over 35% in size
Summary of the method: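 CHO cells stably expressing human CHRM1, seeded 18 h at 37 C/5% CO2, dye-loaded 1 h at 37 C, then given compound in agonist mode; intracellular calcium fluorescence read kinetically at 1 s intervals. Fifteen concentrations, three independent runs.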

[14] = cAMP Responsive Elements (CRE) small molecule antagonists, cell-based qHTS assay (AID 1963591; active means well fitted inhibition curve with a large enough effect in the signal ratio in the repeat runs, not every such curve was filed as active; the % refers to the signal ratio)
Summary of the method: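 CRE-bla HEK293T cells were plated 18 h at 37 °C/5% CO2, pinned with compound in DMSO, then stimulated with NKH477 at 0.25 uM final for 3 h. LiveBLAzer B/G FRET substrate was added and plates incubated 2 h at room temperature.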

[15] = biological target: Beta-2 adrenergic receptor (Homo sapiens) (UniProt P07550); assay: Adrenergic beta2 receptor (ADRB2) small molecule antagonists, cell-based qHTS assay (AID 1963592); further: nearly all actives have a fitted effect of over 50% in size; further: potency means the concentration at half of the fitted maximal effect
Sequence of Beta-2 adrenergic receptor (Homo sapiens) (P07550 whole entry, looked up): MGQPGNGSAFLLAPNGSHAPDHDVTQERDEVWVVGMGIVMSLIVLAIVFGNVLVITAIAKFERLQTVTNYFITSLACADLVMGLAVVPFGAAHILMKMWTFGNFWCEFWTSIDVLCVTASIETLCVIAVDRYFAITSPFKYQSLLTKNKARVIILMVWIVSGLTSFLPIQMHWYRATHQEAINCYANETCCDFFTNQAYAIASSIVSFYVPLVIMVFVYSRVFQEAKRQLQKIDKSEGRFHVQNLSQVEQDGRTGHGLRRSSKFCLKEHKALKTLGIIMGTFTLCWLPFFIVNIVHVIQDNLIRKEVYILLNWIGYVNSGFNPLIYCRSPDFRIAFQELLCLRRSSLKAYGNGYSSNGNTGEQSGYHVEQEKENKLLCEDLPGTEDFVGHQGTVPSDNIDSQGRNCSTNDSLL
Summary of the method: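 Cells (CHO, stable ADRB2 overexpression) incubated 18-20hr at 37C; compounds added from DMSO; agonist mix (1nM isoproterenol, 100uM IBMX, 25uM Ro-20-1724) added; 0.5hr RT; d2-cAMP and anti-cAMP-cryptate added; 1hr RT; 665/615 nm read.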

[16] = biological target: Beta-2 adrenergic receptor (Homo sapiens) (UniProt P07550); assay: Adrenergic beta2 receptor (ADRB2) small molecule agonists, cell-based qHTS assay (AID 1963593);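 further: CHO cells stably overexpressing human ADRB2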
Summary of the method: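 CHO cells stably over-expressing ADRB2 were plated overnight at 37C, then dosed with compounds plus a stimulation mix containing 100uM IBMX and 25uM Ro-20-1724 for 0.5hr at room temperature. cAMP was measured by HTRF competition, 1hr.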

[17] = biological target: D(2) dopamine receptor (Homo sapiens) (UniProt P14416); assay: Dopamine D2 receptor (DRD2) small molecule agonists, cell-based qHTS assay (AID 1963594); further: nearly all actives have a fitted effect of over 35% in size
Sequence of D(2) dopamine receptor (Homo sapiens) (P14416 whole entry, looked up): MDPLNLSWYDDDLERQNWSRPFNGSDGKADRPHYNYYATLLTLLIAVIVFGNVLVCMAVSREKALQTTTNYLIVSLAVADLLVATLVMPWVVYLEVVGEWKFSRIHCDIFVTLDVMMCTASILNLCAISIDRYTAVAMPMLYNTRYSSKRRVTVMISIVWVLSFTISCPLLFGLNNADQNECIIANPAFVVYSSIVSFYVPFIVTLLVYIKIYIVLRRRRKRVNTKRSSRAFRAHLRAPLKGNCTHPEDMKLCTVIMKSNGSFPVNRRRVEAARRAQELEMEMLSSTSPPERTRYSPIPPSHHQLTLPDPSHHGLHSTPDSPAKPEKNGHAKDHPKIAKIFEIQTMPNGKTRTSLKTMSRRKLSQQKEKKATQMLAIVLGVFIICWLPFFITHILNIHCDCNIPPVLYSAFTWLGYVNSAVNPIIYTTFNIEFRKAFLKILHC
Summary of the method: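 HEK293 cells stably expressing DRD2 were cultured 24 h at 37 C, then given Ro20-1724 (0.1 mM final) and compounds for 10 min at room temperature. NKH477 (200nM) was then added for 30 min. cAMP was read by HTRF.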

[18] = biological target: D(2) dopamine receptor (Homo sapiens) (UniProt P14416); assay: Dopamine D2 receptor (DRD2) small molecule antagonists, cell-based qHTS assay (AID 1963595; active means well fitted inhibition curve with a large enough effect in the signal ratio in the repeat runs, with a control signal flat; the % refers to the signal ratio)
Summary of the method: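 In this cell-based antagonist screen, compounds act for 10 min at room temperature before a 30 min challenge with 12 nM quinpirole and 200 nM NKH477. cAMP is quantified by HTRF competition in DRD2-HEK293 cells containing 0.1 mM Ro20-1724.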

[19] = p53 small molecule agonists, cell-based qHTS assay with rat liver microsomes: qHTS cell viability counter screen (AID 1963580); further: nearly all actives have a fitted effect of over 45% in size
Summary of the method: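 p53RE-bla HCT-116 cells (4,000/well) rested 5 h at 37 C, then given Tox21 compounds in DMSO with rat liver microsomes (0.5 mg/mL final) plus NADPH (0.5 mg/mL final) for 16 h at 37 C. Viability read by CellTiter-Glo luminescence after 30 min at room temperature.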

[20] = cAMP Responsive Elements (CRE) small molecule agonists, cell-based qHTS assay (AID 1963590)
Summary of the method: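 CRE-bla HEK 293T cells in DMEM with 10% dialyzed FBS, NEAA, pyruvate and 25 mM HEPES were plated 18 h at 37 C/5% CO2, then exposed to compounds in DMSO for 3 h before LiveBLAzer B/G FRET substrate addition.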

Measured: Potency

O=C1c2ccccc2C(=O)c2c(O)ccc(O)c21
not listed: [19] | [20]
inactive: all other assays above

O=C(O)C(=O)Cc1ccccc1
not listed: [7] | [15] | [16] | [18]
inactive: all other assays above

CCC(Cl)CCC(Cl)C(Cl)CC(Cl)C(Cl)C(Cl)CCl (configuration not stated)
not listed: [16] | [17] | [19]
inactive: all other assays above

c1ccc(-c2nc3ccccc3[nH]2)cc1
not listed: [8] | [12] | [16] | [19]
inactive: all other assays above

CC(=O)Nc1ccc(/C=N/NC(N)=S)cc1
not listed: [8] | [16] | [19] | [20]
inactive: all other assays above

Clc1cccc(Cl)n1
not listed: [9] | [19]
inactive: all other assays above

CCCCCC[C@@H](O)C/C=C\CCCCCCCC(=O)OC
not listed: [7] | [12] | [16]
inactive: all other assays above

CCO/C=C1\N=C(c2ccccc2)OC1=O
not listed: [14] | [16] | [19] | [20]
inactive: all other assays above

CCCCO
not listed: [6] | [10] | [16] | [17] | [18]
inactive: all other assays above

CC1CC(=O)NN=C1c1ccc(NCC(C)(C)NCC(O)COc2cc(Cl)ccc2C#N)cc1 (configuration not stated)
active: [15] 5.31 µM
not listed: [5] | [13] | [14] | [16] | [17] | [20]
inactive: all other assays above

OC[C@H]1O[C@@H](OCCc2ccc(O)cc2)[C@H](O)[C@@H](O)[C@@H]1O
not listed: [7] | [10] | [11] | [17]
inactive: all other assays above

Cc1cccc(Nc2ccccc2)c1
not listed: [5] | [13] | [14] | [15] | [20]
inactive: all other assays above

Cc1ccc(Cl)cc1N
not listed: [6] | [16] | [18]
inactive: all other assays above

CN1C(=O)c2ccccc2C1=O
active: [15] 54.5 µM
not listed: [6] | [9] | [12] | [16] | [17] | [19] | [20]
inactive: all other assays above

C=CC(=O)OCC(C)OCC(C)OCC(C)OC(=O)C=C (configuration not stated)
active: [1] 61.1 µM
not listed: [7] | [9] | [14] | [15] | [16] | [18] | [19] | [20]
inactive: all other assays above

CCc1oc2ccccc2c1C(=O)c1cc(I)c(O)c(I)c1
active: [1] 5.96 µM
not listed: [7] | [9] | [10] | [15]
inactive: all other assays above

CCC(=O)Oc1ccc(/C(CC)=C(\CC)c2ccc(OC(=O)CC)cc2)cc1
not listed: [7] | [9] | [15] | [16] | [19]
inactive: all other assays above
